# DT40 TDP1 CPT: growth inhibition of DT40 Tdp1-/-;hTDP1 cells with camptothecin (screen for TDP1 inhibitors) | chicken DT40 Tdp1-/-;hTDP1 cells + 20 nM CPT, ATP luminescence, 48 h | Potency, µM (top dose mostly 46.2 µM), for the others: at the top dose activity change, negative = growth inhibition, actives largely listed as inhibitors | actives 12% (n = 420,000); note: potency is the fitted concentration of half-maximal effect; nearly all actives have a fitted effect of over 55% in size
#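 Cell growth measured by CellTiter-Glo luminescence after a minimum 48 h, 37 C compound exposure with 20 nM CPT in Tdp1-knockout DT40 cells stably expressing hTDP1, seeded 400/well; qHTS titration format.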
# HT1080-NT tox: kills 2HG-producing HT-1080-NT fibrosarcoma cells; HT-1080-NT fibrosarcoma viability, CellTiter-Glo ATP luminescence, 48 h; Potency, µM (titrated, usually from 46.1 µM), without a hit: top-dose activity, negative = less viability, most hits filed as cytotoxic; actives 1.6% (n = 360,000);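 note: NT is the 2HG producing partner of a matched IDH1 knockdown line; potency is the fitted concentration of half-maximal effect; 0% = DMSO-treated cells and -100% = media-only wells without cells; nearly all actives have a fitted effect of over 55% in size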
#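 A 48-hour cytotoxicity screen used HT-1080-NT cells plated 2 hours before compound delivery. ATP-based CellTiter-Glo luminescence measured viability, normalized to DMSO and no-cell controls.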
# HT1080 IDH1KD tx: toxicity to HT-1080 IDH1 knockdown cells (counter line); actives 2% (n = 360,000); HT-1080 IDH1 knockdown viability, ATP luminescence, 48 h; Potency, µM (top dose mostly 46.1 µM), for inactives: at the top dose activity, negative = toxicity, usual class: cytotoxic;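 note: potency is the fitted concentration of half-maximal effect; 0% = DMSO wells and -100% = cell-free medium wells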
#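 Using the IDH1-knockdown HT-1080 line run in the same batch and compound series as the NT line, viability after 48 h at 37 °C was determined by CellTiter-Glo luminescence and expressed as % activity.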
# DT40 TDP1 no CPT: qHTS for Inhibitors of human tyrosyl-DNA phosphodiesterase 1 (TDP1): qHTS in cells in absence of CPT; actives 15% (n = 420,000); Potency, µM (doses to about 46.2 µM), without a hit: at the top dose activity change, negative = growth inhibition, usual class: inhibitors; DT40 Tdp1-/- hTDP1 cells, no CPT, ATP luminescence, 48 h; note: potency is the fitted concentration of half-maximal effect; nearly all actives have a fitted effect of over 55% in size
#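 Chicken DT40 Tdp1-/- cells complemented with human TDP1, screened without camptothecin (DMSO vehicle only), 400 cells/well. Compounds pin-transferred, cells incubated at 37 °C for at least 48 hr. Growth read as ATP-dependent luminescence (CellTiter-Glo, 30 min at RT).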
# IL-1B inflam inh: blocks inflammasome-driven IL-1 beta release; THP-1 LPS/ATP IL-1B secretion, AlphaLISA, 16 h; stronger effect = lower value; activity change, % at 57.5 µM; AID 743279; actives 4.7% (n = 360,000); in the data active = activity change below about -50%; inconclusive = mostly about -30% to -49%
#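 Secreted IL-1B measured by AlphaLISA bead assay after 16 h compound exposure of THP-1 cells; compounds (final up to 57.5 uM) added 1 h before LPS (250 ng/mL) and ATP (1.25 mM) stimulation; lower signal means less secretion.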
# An asterisk follows results filed as active; ? = inconclusive; nt = not tested or not shown; [ ] = dose if it differs, or a comment. Most compounds without a hit are left out; they make up all but 19% or so of the library. Unless noted, calls come from the whole dose curve; as a rule, active = well fitted curve in the direction sought with a large enough effect; inconclusive = small, poorly fitted or top-dose-only effect, or another doubt; inactive = no such curve, though single readings can be large; an effect the other way counts as inactive or inconclusive. Unless noted, % is set by controls: 0 for no effect and ±100 for the full control effect.
SMILES,DT40 TDP1 CPT,HT1080-NT tox,HT1080 IDH1KD tx,DT40 TDP1 no CPT,IL-1B inflam inh
Cn1c(O)c(C=Nc2ccccc2)c(=O)n(C)c1=O,-6%,2%,-7%,-6%,-21
CN1CSC(=S)N(C)C1,6.5µM*,-4%,-5%,4.6µM*,-95*
COc1cc([C@@H]2c3cc4c(c(O)c3C[C@H]3COC(=O)[C@@H]32)OCO4)cc(OC)c1OC,0.16µM*,nt,nt,0.13µM*,nt
COC(=O)c1ccc(Cl)c(NC(=O)CN2CCN(Cc3ccccc3)CC2)c1,2%,2%,-9%[9.24 µM],?,5
CC(N)C(=O)NC1C2C(=C(O)CC(O)C2O)C(=O)OC1(C)C(Cl)Cl (stereo not drawn),0.18µM*,?,0.92µM*,0.16µM*,-100*
CC(=NCCO)c1c(O)n(C)c(=O)n(C)c1=O,-8%,8%,14%,-1%,14
Cc1ccc(CN2CCN(Cc3ccccc3)CC2)cc1,-9%,0%,-2%,11%,10
CCOC(=O)C(=O)NC1CCSC1=O (stereo not drawn),-6%,3%,9%,-7%,-6
CC(=O)Nc1ccc(S(=O)(=O)N2Cc3ccccc3-n3nncc3C2)cc1,15µM*,-2%,-1%,15µM*,16
CC1CCCCN1C(=O)c1ccc(N2CC3CC(C2)c2cccc(=O)n2C3)c([N+](=O)[O-])c1 (stereo not drawn),-15%,5%,-6%,-26%,-5
CCc1ccccc1N1C(=O)N(Cc2ccccc2C)c2ccccc2S1(=O)=O,?,nt,nt,16µM*,nt
C1=CC(Cc2cncs2)c2ccccc21 (stereo not drawn),7%,0%,10%,3%,22
NC(=Nc1ccccc1)NN=Cc1c[nH]c2ccccc12,1µM*,?,?,0.92µM*,-109*
CC(C)(C)n1nnnc1C(C1CC1)N1CCC(n2c(=O)[nH]c3ccccc32)CC1 (stereo not drawn),?,?,24%,?,-7
CCCSc1cc(OC)c(CCN)cc1OC,1.8µM*,nt,nt,2.9µM*,nt
C[C@H]1COC2=C1C(=O)C(=O)c1c2ccc2c1CCCC2(C)C,5.2µM*,?,-28%,5.2µM*,-21
N[C@@H](Cc1ccc(Oc2cc(I)c(O)c(I)c2)c(I)c1)C(=O)O,14%,nt,nt,-5%,nt
COc1ccc2cc1Oc1ccc(cc1)CC1c3cc(c(OC)cc3CCN1C)Oc1c(OC)c(OC)cc3c1C(C2)N(C)CC3 (stereo not drawn),3.7µM*,nt,nt,3.7µM*,nt
COc1ccc(C2=CC(c3ccc4c(c3)OCO4)c3c(c4ccccc4oc3=O)O2)cc1OC (stereo not drawn),15µM*,?,?,21µM*,-21
COc1ccc(Cl)cc1C(=O)Nc1ccc([N+](=O)[O-])cc1Cl,?,nt,nt,-11%,nt
COc1ccc(Nc2c(-c3cc(Br)ccc3O)nc3ncccn23)cc1OC,18µM*,nt,nt,23µM*,nt
C=CCN1C(=O)NC(=O)/C(=C/C=C/c2ccccc2)C1=O,16µM*,?,21µM*,23µM*,?
CS(=O)(=O)Nc1ccccc1C(=O)Nc1cc(Cl)cc(Cl)c1,18µM*,?,11µM*,18µM*,-56*
COC(=O)C1=C(c2ccc(OCc3ccccc3)cc2)C[C@@H]2CC[C@H]1N2C(=O)NCc1ccc([N+](=O)[O-])cc1,21µM*,-5%,-8%,12µM*,?
CC(C)(C)OC(=O)N(CCc1ccccc1)Cc1ccc(OCc2cccc(NC(=O)c3ccccc3)c2)cc1,?,16%,5%,21µM*,-3
SMILES,DT40 TDP1 CPT,HT1080-NT tox,HT1080 IDH1KD tx,DT40 TDP1 no CPT,IL-1B inflam inh
COc1c2c(cc3c1OCO3)CC[N+](C)=C2,-26%[9.04 µM],17%,-3%,-12%[9.04 µM],5
COc1ccc(C=O)cc1,17%,?,10%,-13%,0
COc1cccc(CCNCc2ccc(SC)cc2)c1,-26%,-19%,-14%,?,-65*
NC(N)=N/N=C/c1ccc(N2CCOCC2)cc1,4.6µM*,?,-19%,4.6µM*,50
CCOP(=O)(OCC)C(NC(=O)c1cccc([N+](=O)[O-])c1)C(Cl)(Cl)Cl (stereo not drawn),-2%,6%,7%,-1%,8
C[C@]12CC[C@H](N)CC1=CCC1C2CC[C@@]2(C)C1CC[C@@H]2O (stereo partly drawn),18µM*,?,?,?,-12
Nc1ccc2nc3c(c(Cl)c2c1)CCCC3,-8%,?,?,?,37
CCC(C)N1C(=O)/C(=C\c2cc3c4c(c2)CCCN4CCC3)C(=O)NC1=S (stereo not drawn),?,1%,3%,?,-4
CC(NC(=O)CNC(=S)N(Cc1ccccc1)Cc1cccnc1)c1ccccc1 (stereo not drawn),?,-1%,0%,?,-12
Cc1sc2ncnc(SCC(=O)Nc3ccc(S(=O)(=O)N4CCOCC4)cc3)c2c1C,23µM*,-11%,-14%,29µM*,-4
COC(=O)c1ccc(NC2=C(Cl)C(=O)OC2OC(=O)c2ccccc2)cc1 (stereo not drawn),?,-23%,-20%,?,-11
CN(C)c1ccc(/C=C/C=C2/C(=O)NC(=O)N(c3ccccc3)C2=O)cc1,2.9µM*,4.6µM*,6.5µM*,4.1µM*,-107*
CCN1C[C@@]2(C)CC[C@@H](OC)[C@@]34C2C(O)[C@@]2(OCO[C@]25CC(OC)C2C[C@@]3(O)C5C2O)C14 (stereo partly drawn),-1%,nt,nt,-2%,nt
C/C(=N\N=C(N)N)c1ccccc1,?,-2%,-21%,18µM*,nt
O=c1[nH]c2ccccc2n1C1CCN(C(c2nnnn2C2CCCCC2)C2CC2)CC1 (stereo not drawn),?,-27%,-20%,15µM*,-21
COc1ccc(-n2c(=S)[nH]c3c(sc(=S)n3-c3ccccc3)c2=O)c(OC)c1,21µM*,1%,22%,16µM*,-2
Cc1nn(CC(=O)N2CCC3(CC2)OCCO3)c(=O)c2cc3ccccc3n12,-10%,2%,8%,-11%,0
Fc1ccccc1CN1Cc2ccccc2-n2nncc2C1,?,5%,-1%,23µM*,33
CC(=O)NC(Cc1ccc(N(CCCl)CCCl)cc1)C(=O)NC(C(=O)O)C(C)C (stereo not drawn),-9%,10%,14%,-21%,-14
CCOC(=O)C1(c2ccccc2)CCN(CCC(=O)Nc2cccc(Br)c2)CC1,?,18µM*,23µM*,?,-101*
Cc1cc(OCC(=O)N2CCN(CC(=O)N3CCOCC3)CC2)c(C(C)C)cc1Cl,-24%,-6%,0%,?,-17
CCOC(=O)C1CCCN(C(=O)c2ccc3oc(Cc4ccccc4)nc3c2)C1 (stereo not drawn),-5%,4%,4%,?,-5
CC(=O)OC1=CC[C@H]2[C@@H]3CC[C@H]4C[C@H](OC(C)=O)[C@@H](OC(C)=O)C[C@]4(C)[C@H]3CC[C@]12C,15µM*,29%,-1%,12µM*,4

# Screening data deposited in PubChem BioAssay by National Center for Advancing Translational Sciences (NCATS).
